# Data: publication PMC4336329 (PLoS ONE, 2015)
# Hit rate of the full screen: of about 310,000 compounds, about 14,000 (4.5%) showed an effect of 50% or more. Effects have a minus sign here. What follows is part of a selection rich in strong results, with near analogues and random picks from the rest.
# Molecular target: human ether-à-go-go-related gene (hERG) potassium channel (human, UniProt Q12809)
# Assay: primary screen, population patch clamp on CHO cells stably expressing hERG; higher = less effect of the substance
# 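Also: peak tail current of the secondary pulse compared with the same well before compound.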
# Chain of human ether-à-go-go-related gene (hERG) potassium channel (Q12809 whole entry, looked up): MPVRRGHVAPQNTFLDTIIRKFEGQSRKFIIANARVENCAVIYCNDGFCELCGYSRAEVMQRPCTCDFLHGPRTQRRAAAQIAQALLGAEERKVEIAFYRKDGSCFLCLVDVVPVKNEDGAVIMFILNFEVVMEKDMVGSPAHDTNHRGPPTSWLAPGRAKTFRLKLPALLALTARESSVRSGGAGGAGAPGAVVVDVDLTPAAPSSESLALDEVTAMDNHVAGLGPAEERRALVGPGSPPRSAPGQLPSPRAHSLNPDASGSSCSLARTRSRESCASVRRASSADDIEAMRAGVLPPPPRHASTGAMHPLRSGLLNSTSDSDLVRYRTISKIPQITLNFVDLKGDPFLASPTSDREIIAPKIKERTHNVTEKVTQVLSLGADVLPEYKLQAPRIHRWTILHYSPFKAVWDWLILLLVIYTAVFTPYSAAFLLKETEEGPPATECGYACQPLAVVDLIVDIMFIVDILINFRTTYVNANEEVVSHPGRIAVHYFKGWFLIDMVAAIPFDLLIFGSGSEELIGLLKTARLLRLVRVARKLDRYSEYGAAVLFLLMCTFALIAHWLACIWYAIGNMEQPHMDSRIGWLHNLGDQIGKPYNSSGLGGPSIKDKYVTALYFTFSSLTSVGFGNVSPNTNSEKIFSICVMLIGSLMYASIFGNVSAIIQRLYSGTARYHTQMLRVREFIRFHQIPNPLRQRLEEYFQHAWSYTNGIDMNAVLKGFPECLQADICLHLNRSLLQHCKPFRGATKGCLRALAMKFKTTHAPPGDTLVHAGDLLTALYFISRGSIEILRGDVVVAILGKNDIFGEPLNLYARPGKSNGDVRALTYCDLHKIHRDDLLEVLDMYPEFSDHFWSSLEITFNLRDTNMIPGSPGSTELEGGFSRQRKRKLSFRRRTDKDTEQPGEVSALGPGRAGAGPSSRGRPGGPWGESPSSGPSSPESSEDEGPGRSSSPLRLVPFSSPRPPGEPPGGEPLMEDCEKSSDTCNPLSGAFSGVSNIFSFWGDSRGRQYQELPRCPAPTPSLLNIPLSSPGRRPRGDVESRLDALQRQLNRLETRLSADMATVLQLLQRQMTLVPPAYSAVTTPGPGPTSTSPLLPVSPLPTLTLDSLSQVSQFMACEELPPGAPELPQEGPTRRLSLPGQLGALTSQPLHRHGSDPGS
row,SMILES,"hERG current change (%, negative = inhibition) at 10uM"
1,COc1cccc(NC(=O)N2CCN(c3cccc(C)c3)C(C)C2)c1 (centres unmarked),-16%
2,Cc1cccc(NC(=O)CSc2nnnn2-c2cccnc2)c1,-6.57%
3,COc1ccc(N2CCN(C(=O)COC(=O)c3ccc(OC(F)F)cc3)CC2)cc1,-26.5%
4,C=CCOc1c(CNc2ccc3[nH]c(=O)[nH]c3c2)cccc1OC,10.1%
5,CCN1CCCC1CNC(=O)c1cc2c(-c3ccc(Cl)cc3)nn(C)c2s1 (centres unmarked),-62.4%
6,Cc1cc(S(=O)(=O)N2CCCC2)ccc1OCC(=O)NCc1ccccc1,-11.8%
7,Cc1ccc(/C=C/C(=O)OCC(=O)NC(=O)NCc2ccco2)cc1,18.7%
8,CCN(CC)S(=O)(=O)c1ccc(Cl)c(C(=O)NCc2ccccc2Cl)c1,-24.7%
9,c1ccc2c(CNC3CCCCCC3)c[nH]c2c1,-20.8%
10,Cc1ccc(NC(=O)CSc2nnc(-c3ccco3)o2)cc1,2.91%
11,COC(=O)Cn1c(CN2CCOCC2)nc2c1c(=O)[nH]c(=O)n2C,3.43%
12,O=C(N/N=C/c1coc2ccccc2c1=O)c1ccccc1,10.6%
13,COc1cc(OC)cc(C(=O)NCCCNC(=O)c2cccnc2)c1,7.43%
14,Fc1ccc(C2CCCN2Cc2nc(Cc3ccccc3)no2)cc1 (centres unmarked),-15.2%
15,O=C(O)C1C2CCC(O2)C1C(=O)Nc1ccc(F)c(F)c1 (centres unmarked),26.5%
16,Cc1ccc(Nc2nc3ccccc3c(=O)s2)cc1C,6.94%
17,Cc1cc(NC(=O)CCC(=O)N(CC(=O)NC2CCCC2)c2cccc(F)c2)no1,-3.17%
18,CCOC(=O)C1CCN(C(=O)Cn2cnc3sc(C)c(S(=O)(=O)N4CCC(C)CC4)c3c2=O)CC1,-67.9%
19,COc1ccccc1CNC(=O)CN1C(=O)c2ccccc2S1(=O)=O,12.7%
20,Cc1cc(Cn2nc(C(=O)NCc3cccc(Br)c3)cc2-c2ccccc2)on1,-20.3%
21,Nc1c(C=C2C=CC(=O)C=C2)c(=O)nc2sc(CC(=O)N3CCCC3)nn12,8.79%
22,COC(=O)c1ccc(CSc2nnc(NC(=O)C3CCCO3)s2)cc1 (centres unmarked),-23.5%

row,SMILES,"hERG current change (%, negative = inhibition) at 10uM"
1,CC1CCCCN1C(=O)Cc1ccc(Cl)cc1 (centres unmarked),-11.1%
2,COc1cccc(OC)c1C(=O)N1CCN(Cc2ccccc2C)CC1,-0.823%
3,O=C(CN(C(=O)c1ccccc1Cl)N1C(=O)C2C3C=CC(C3)C2C1=O)c1cccs1 (centres unmarked),7.25%
4,COc1ccc(N2CCN(C(=O)COc3ccc4c(C)cc(=O)oc4c3C)CC2)cc1,20.6%
5,COc1ccc(NC(=O)C2CCCN(C)C2)cc1OCC(C)C (centres unmarked),-1.9%
6,Cc1cccc(-c2nc(S(=O)(=O)c3ccc(F)cc3)c(NCCCN3CCOCC3)o2)c1,-69.4%
7,CC(=O)C1=C(O)C(=O)N(c2ccc(Br)cn2)C1c1ccccc1[N+](=O)[O-] (centres unmarked),20.2%
8,O=C(CC1C(=O)NCCN1Cc1cccc(F)c1F)NC1CCCCCC1 (centres unmarked),-10.6%
9,CC1CN=C(Nc2ccccc2)S1 (centres unmarked),7.23%
10,Cn1c(SCCCC(=O)c2ccc(Br)cc2)nnc1-c1ccncc1,-70.2%
11,O=S(=O)(c1ccc(Cl)cc1Cl)N1CCCC1c1cccnc1 (centres unmarked),7.32%
12,CN(C)CCCNC(=O)c1ccc(Cl)c(S(=O)(=O)N2CCCCCC2)c1.Cl,-72.4%
13,CC1CCN(Cc2c(C(=O)N3CCc4ccccc4C3)nc3ccc(Cl)cn23)CC1,-31.7%
14,CCN(CC)C(=O)Oc1nnc(SC(C)C)n1-c1ccc(Cl)cc1,-4.75%
15,COc1cccc(CN2CCN(C(=O)CC(C)C)CC2)c1,-13.1%
16,O=c1c(C=NCCN2CCNCC2)c(-c2ccccc2)[nH]n1-c1ccc([N+](=O)[O-])cc1,-66.4%
17,Cc1ccc(-n2nnnc2SCC(=O)c2c(N)n(C3CC3)c(=O)[nH]c2=O)cc1C,-10.6%
18,COc1cccc(NC(=O)CCc2nnc3ccc(N4CCN(c5cccc(OC)c5)CC4)nn23)c1,13.6%
19,COc1cc(S(=O)(=O)N(CCc2ccccc2)Cc2cccs2)ccc1-n1cnnn1,-3.57%
20,CCOC(=O)C1CCN(C2=NC(=O)/C(=C/c3ccc(Cl)cc3)S2)CC1,-64.8%
21,Cn1cccc1-c1cc(C(=O)N/N=C/c2cccc(O)c2)[nH]n1,-7.31%
22,O=C(CCl)N1N=C(c2ccco2)CC1c1ccco1 (centres unmarked),14%

row,SMILES,"hERG current change (%, negative = inhibition) at 10uM"
1,Cc1cc(C(=O)COC(=O)c2ccncc2)c(C)n1Cc1ccco1,13.7%
2,COc1ccc(/C=N/NC(=O)C(C)N(c2ccc(OC)cc2)S(C)(=O)=O)cc1 (centres unmarked),-8.54%
3,CC(C)OCCCNC(=O)c1cc(Sc2ccc(F)cc2)nc2ccccc12,-5.77%
4,O=C(OCn1nnc2ccccc2c1=O)c1cc(-c2ccccc2Cl)nc2ccccc12,12.8%
5,O=C(CSc1nc(-c2ccco2)cc(C(F)(F)F)n1)N1CCN(Cc2ccccc2)CC1,-58.8%
6,O=C(CSc1ncnc2[nH]ncc12)Nc1nc(-c2ccc(F)c(F)c2)cs1,44.7%
7,Cc1c(NC(=O)CSc2ncnc3ccccc23)c(=O)n(-c2ccccc2)n1C,-38.8%
8,CCN(CC)CCN1c2ccccc2Sc2ccccc21.O=C(O)C(=O)O,-41.3%
9,CCc1cccc(CC)c1NC(=O)CN1CCN(c2ccccc2)CC1.Cl,-15.7%
10,O=C(Nc1ccnn1C1CCN(Cc2cc(Cl)ccc2O)CC1)c1cccnc1,-9.31%
11,Cc1ccc(-c2n[nH]c(=S)n2/N=C/c2ccc(C(=O)O)cc2)cc1,3.02%
12,OC(COc1ccc(OCc2ccccc2)cc1)CN1CCOCC1 (centres unmarked),-17%
13,Cc1c(C(=O)Oc2cccc3cccnc23)oc2ccccc12,-4.01%
14,Cc1ccsc1-c1nc(CN2CCN(C)C(=O)[C@@H]2C)c(C)o1,-52.5%
15,CCOC(=O)c1nc(C)n(-c2cc(Cl)ccc2Cl)n1,1.64%
16,CCOc1ccc(/C=N/OCC(=O)NCc2ccco2)cc1,-12.9%
17,CCN(CC)S(=O)(=O)c1ccc(C)c(NC(=O)COC(=O)CNC(=O)c2ccc(C(C)(C)C)cc2)c1,7.12%
18,c1ccc2c(NC3C4CC5CC(C4)CC3C5)nc(N3CCOCC3)nc2c1 (centres unmarked),-35.1%
19,COc1ccc(CN(C)CC(=O)N(C)CC(=O)Nc2ccccc2Br)cc1F,-39.1%
20,O=C(OCC(=O)N(Cc1ccccc1)Cc1ccccc1)c1ccccc1O,5.67%
21,COc1ccc(CNC(=O)CN(Cc2ccco2)C(=O)CNS(=O)(=O)c2ccc(C)cc2)cc1,-73%
22,CCN(CC(=O)Nc1ccc(NC(C)=O)cc1)C(=O)/C=C/c1cn(-c2ccccc2)nc1-c1ccc(F)cc1,5.58%

row,SMILES,"hERG current change (%, negative = inhibition) at 10uM"
1,Cc1cc(NC(=O)CSc2nc(CC(C)(C)C)nc3c2c(=O)n(C)c(=O)n3C)no1,4.05%
2,O=c1cc([O-])n(Cc2ccc(F)cc2)c(=O)[nH]1.[NH4+],21.7%
3,COc1ccc(CNc2ncc(-c3ccccc3)n2C)cc1,-32.6%
4,Cc1cc(-c2cc(-c3ccc(Cl)cc3)nc(N)c2C#N)co1,-1.55%
5,COc1ccccc1N/C(=N/S(=O)(=O)c1ccc(Cl)cc1)c1ccccc1,-35.1%
6,O=C(NCCCN1CCCC1)c1ccc2c(c1)N(Cc1ccccc1)CCS2,-69.6%
7,COc1ccc(C(=O)Nc2ccc(S(=O)(=O)Nc3nccnc3OC)cc2)cc1,8.73%
8,COc1cc2c(C(=O)O)c(C)n(C)c2cc1Br,20.3%
9,CCCNNC(=O)C(O)(c1cccc(C)c1)c1cccc(C)c1,-2.43%
10,COCCCn1cnc2c(c1=O)c1nc3ccccc3nc1n2-c1ccc(C)cc1,-37%
11,O=C(C[n+]1cccc(CO)c1)Nc1nc2ccccc2s1.[Cl-],-9.18%
12,Cc1nc(CNC(=O)C2CCC(=O)N(Cc3cccc(F)c3)C2)sc1C (centres unmarked),5.68%
13,COc1cc2cc(C(=O)N3CCN(Cc4ccc5c(c4)OCO5)CC3)c(=O)oc2cc1OC,-0.572%
14,CC(C)CC(COCc1ccc(Cl)cc1)N1CCN(C(=O)c2cccc(C(F)(F)F)c2)CCC1=O (centres unmarked),-38.1%
15,COc1cccc(NC(=O)NC2CCN(Cc3nnnn3Cc3ccc(F)cc3)CC2)c1,-53.2%
16,CCCCN(C)CCNC(=S)Nc1ccc2nc(N3CCN(CC)CC3)cc(C)c2c1,2.83%
17,CS(=O)(=O)c1ccc(Cl)c(NC(=O)c2cccc(-n3cnnn3)c2)c1,-65.6%
18,COc1ccc(NC(=O)C2(c3ccc(NC(=O)c4ccc(OC)cc4)cc3)CCCC2)cc1,-9.88%
19,Nc1nc(SCC(=O)Nc2ccc(Oc3ccccc3)cc2)n[nH]1,-4.09%
20,Fc1ccccc1-c1nc2c(s1)CCc1onc(-c3ccc(Br)cc3)c1-2,11.4%
